Bioassay records: PubChem BioAssay, The Scripps Research Institute Molecular Screening Center
This excerpt belongs to a sample that is enriched for hits.
TTR transcr act: TTR transcription activators in neuroblastoma reporter cells, primary screen, cell-based, luminescence, SH-SY5Y, TTR promoter Gaussia luciferase; 100% = recombinant luciferase protein wells; activation, % at 16.7 µM; 92,000 tested, 1.3% active;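 active = activation above the mean of all tested compounds plus 3 SD, cut at about 9.5% in these data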;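 note: cells exposed to compounds for one day before reading; 0% = median of all test compound wells on the plate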
TTR inh HuH7: TTR promoter reporter inhibitors in hepatoma cells, counter-screen for TTR transcription activator project, cell-based, luminescence, HuH7 hepatoma. 1,100 tested, 4% active. inhibition, % at 16.7 µM. HuH7 TTR promoter-Gaussia luciferase reporter. AID 1117279, 2014. shares compounds with TTR transcr act;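 active = average inhibition above the solvent-only control wells' mean plus 3 SD, cut at about 15% in these data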;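 note: 0% = cells with DMSO only and 100% = cells with inhibitor control FD; inhibitors lower well luminescence so higher value means more inhibition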
TTR act confirm: TTR transcription activators, retest, confirmation, cell-based, luminescence, SH-SY5Y, triplicate; shares compounds with TTR transcr act; SHSY5Y TTR promoter Gaussia luciferase; 100% = purified Lucia enzyme wells, no cells; activation, % at 16.7 µM; 1,100 tested, under 10 active; AID 1117280, 2014;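 active = mean activation above a set limit taken from the earlier primary screen, cut at about 11% in these data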;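 note: 0% = DMSO-treated cells and 100% = recombinant Lucia luciferase without cells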
An asterisk follows results filed as active.

SMILES	TTR transcr act	others
COC(=O)c1ccc(OS(=O)(=O)N(C)C)cc1	-0.6
Cc1cccc(NC(=O)C2CCN(S(=O)(=O)c3ccc4c(c3)C(C)(C)C(=O)N4C)CC2)c1C	3.6
CC1Sc2ccc(C(=O)N(CCc3ccccc3)Cc3ccccc3)cc2NC1=O (centres undefined)	-1.1
O=S(=O)(c1ccc(SCc2c(F)cccc2Cl)nc1)N1CCCC1	-0.8
CCN(CC)C(=O)C1=C(C)N(Cc2ccc(OC)cc2)C(=O)C(CC(=O)NCc2cccs2)C1 (centres undefined)	23.2*	TTR inh HuH7=-17.6;TTR act confirm=0.5
Cc1ccc([N+](=O)[O-])cc1NC(=O)Cc1cccs1	-0.1
CC(C)CNC(=O)C1CCN(S(=O)(=O)c2ccc3c(c2)OCCO3)CC1	-0.2
Cc1ccccc1/C=N\NC(=O)c1ccccc1-n1cccc1	-1.0
COc1ccc(Cl)cc1NC(=O)c1cc(-c2ccccc2)on1	12.2*	TTR inh HuH7=10.7;TTR act confirm=-0.3
Cc1c(C(=O)O)cnc2cc(-c3ccc(Cl)cc3)nn12	-0.8
Cn1ccc2c(-c3ccc(C(C)(C)C)cc3)cc3c(c21)C1CCC3C1 (centres undefined)	-1.1
CCCCOCCCNC(=O)C[C@H]1C[C@@]2(C(=O)OC)C(=C[C@H](C(C)C)O[C@@H]2C2CC2)N(Cc2ccc(Cl)cc2Cl)C1=O	-0.4
O=C(NCCc1ccccc1)OCc1cn(Cc2ccccc2Cl)nn1	0.7
CCC(C)NC(=O)Cn1c(=O)sc2ccccc21 (centres undefined)	3.2
CCn1c(CCNC(=O)c2ccc(Cl)cc2Cl)n[nH]c1=S	3.9
N#Cc1c(F)cccc1NCc1cccs1	14.5*	TTR inh HuH7=-9.2;TTR act confirm=1.4
CCn1c(SCc2nc3ccccc3s2)nnc1-c1cccs1	15.2*	TTR inh HuH7=-22.7;TTR act confirm=0.2
O=C(NC1CCCC1)C(C1CC1)n1c(-c2ccncc2)nc2ccccc21 (centres undefined)	0.8
Brc1cccc(-c2nc3ccc(Br)cn3c2Cc2ccccc2)c1	21.7*	TTR inh HuH7=-2.5;TTR act confirm=-1.0
FC(F)(F)Oc1ccc(Cn2ccc3ccc(-c4ccc5ccn(Cc6ccc(OC(F)(F)F)cc6)c5c4)cc32)cc1	3.7
O=C(Nc1ccc2ncccc2c1)c1ccccc1	0.6
COc1cccc(C(=O)n2ccc3ccc(-c4ccc5ccn(C(=O)c6cccc(OC)c6)c5c4)cc32)c1	-0.1
COC(=O)c1ccc(NC(=O)C[n+]2ccccc2)cc1	10.2*	TTR inh HuH7=-12.9;TTR act confirm=1.6
O=C1CCCc2c1cc(C(=O)O)c(=O)n2-c1ccccc1	1.5
Cc1cc(=O)oc2cc(OCCSc3nnc(-c4ccccc4)o3)ccc12	1.0
SMILES	TTR transcr act	others
S=c1[nH]nc(COc2ccccc2)n1/N=C/C=C/c1ccccc1	19.5*	TTR inh HuH7=-3.5;TTR act confirm=1.3
O=C(O)C(=O)Cc1c[nH]c2ccccc12	1.1
Nc1ccn([C@@H]2O[C@H](C(=O)N[C@H](CO)Cc3ccccc3)[C@@H](O)[C@H]2O)c(=O)n1	3.5
O=C(C1CCCCC1)N1C[C@H](n2cc(-c3ccc(F)cc3)nn2)[C@@H](O)C[C@@H]1c1ccc(Cl)cc1	1.2
Cn1c(=O)c2c(nc(Cc3ccc(N)cc3)n2C)n(C)c1=O	7.3
Cc1c(-c2nc(-c3cccnc3)no2)cccc1[N+](=O)[O-]	-0.6
CCN(CC(=O)Nc1c(F)cccc1F)C(=O)C1CCN(C(=O)Nc2ccccc2)CC1	-0.3
O=C(Nc1ccc2oc(-c3ccncc3)nc2c1)c1ccc(Br)o1	10.2*	TTR inh HuH7=-9.6;TTR act confirm=-1.2
CCC(CC)NC(=O)CSc1nnc(-c2ccc(OC)cc2)n1C(C)C	1.1
CCN(CC(=O)Nc1c(F)cccc1F)C(=O)c1c(-c2ccccc2Cl)noc1C	-0.6
CCC(C)(C)n1nnnc1C(c1cc2cc(C)cc(C)c2[nH]c1=O)N1CCCC1 (centres undefined)	-2.2
CCC(=O)c1ccc(OCC(=O)OCC(=O)N(CCC#N)c2ccc3c(c2)OCCO3)cc1	-1.2
CCn1c(COc2cccc(C)c2)nnc1SCC(=O)N1CCCC1	2.6
COc1cccc(N2C(=O)CC(N3CCN(C(=O)c4ccco4)CC3)C2=O)c1 (centres undefined)	-0.5
O=C(NN1CCOCC1)c1ccccc1Br	0.3
COc1ccc([N+](=O)[O-])cc1NC(=O)Cc1noc2ccc(C)cc12	0.1
Cc1cccc(NC(=O)CCC(=O)N/N=C/c2ccco2)c1	9.7*	TTR inh HuH7=-15.1;TTR act confirm=0.0
O=C(NCCc1ccccc1)OCc1cn(Cc2cc(F)cc(F)c2)nn1	-0.7
CCn1c(CCNC(=O)c2ccccc2Cl)n[nH]c1=S	21.9*	TTR inh HuH7=-4.7;TTR act confirm=0.4
CCOC(=O)CSCC(=O)Nc1ccc(S(=O)(=O)N2CCCCC2)cc1	-2.1
CN1CCC(N[C@@H](Cc2ccccc2)C(=O)NCCCc2ccccc2)(C(=O)NCCc2c[nH]c3ccccc23)CC1	5.0
NNS(=O)(=O)c1ccc(Cc2ncc(C(F)(F)F)cc2Cl)s1	3.2
NC(=O)C(c1ccc(Cl)cc1)c1ccc(Sc2ccc(Cl)cc2)nn1 (centres undefined)	-6.4
COc1cccc(C(C)(O)c2nc(-c3cccc(C(=O)O)c3)cs2)c1 (centres undefined)	1.5
COc1ccc(C(C)n2c(C)c3c(C)nnc(C)c3c2C)cc1 (centres undefined)	9.8*	TTR inh HuH7=-9.3;TTR act confirm=1.1
SMILES	TTR transcr act	others
C[C@H]1CN([C@@H](C)CO)S(=O)(=O)c2ccc(Br)cc2O[C@H]1CN(C)Cc1ccccc1	1.2
COc1ccc(N(C(=O)c2ccco2)C(C(=O)NC2CCCCC2)c2ccccc2)cc1 (centres undefined)	-1.1
S=c1[nH]nc(-c2ccncc2)n1/N=C/C=C/c1ccccc1	4.8
COc1ccc(N(C(C)C(=O)N/N=C/c2cccnc2)S(C)(=O)=O)cc1 (centres undefined)	-0.6
COc1ccc(-c2nc3cc(C)c(Br)c(C)n3c2Cc2ccccc2)cc1OC	0.9
C=CCN1C(=O)[C@H](CC(=O)NCc2cccc3ccccc23)[C@@]2(C(=O)OCC)CCCC=C12	0.6
Cc1ccc(N/C=C2\CCCCC2=O)c(C)c1	1.8
O=C(CCC(=O)N/N=C/c1ccco1)N/N=C/c1ccco1	-1.1
COc1ccc(CCC(=O)NNC(=O)Nc2ccc(C(C)C)cc2)cc1	-1.0
Cc1cc(NC(=O)CSCC(=O)N(C)Cc2ccc(F)cc2)no1	12.9*	TTR inh HuH7=-11.3;TTR act confirm=-0.7
COc1ccc(/C=N/N2CCOCC2)cc1Cn1nc(C)c([N+](=O)[O-])c1C	9.4
O=C(Nc1ccccc1)Nc1csc2ccccc12	-0.7
COc1ccc(CC(=O)N2CCN=C2SC)cc1OC	1.4
O=C(CNC(=O)c1ccc(Cl)cc1)c1ccc(Br)cc1	5.8
CCOC(=O)CCC(NC(=O)CCCCC(=O)NC(CCC(=O)OCC)C(=O)OCC)C(=O)OCC (centres undefined)	4.3
